PubChem BioAssay (NCATS)
Inconclusive results are not listed. The source made the active and inactive calls. Unless noted, calls follow the shape of the dose curve; as a rule, active = well fitted curve in the direction sought with a large enough effect; inconclusive = small, poorly fitted or top-dose-only effect, or another doubt; inactive = no such curve, though single readings can be large; an effect the other way counts as inactive or inconclusive.

Key:
[1] = biological target: Lysosomal acid glucosylceramidase (Homo sapiens) (UniProt P04062); assay: Glucocerebrosidase-p2 (AID 348; in the data active = potency below about 10 µM; also: potency is read from the fitted curve at half-maximal effect); conditions: purified GBA, blue fluorogenic substrate, 40 min
In short: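 Compounds titrated from 0.6 nM upwards against 0.2 nM enzyme in pH 5.9 citric acid/KH2PO4, taurocholate, tween-20; blue fluorogenic substrate 80 uM, 40 min room temperature, stopped and read Ex 365/Em 440 for AC50.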

[2] = AP1 Signaling Pathway (AID 357; active = well fitted curve in either direction with a large enough effect, not every such curve was filed as active; also: % is scaled to controls: 0 for no effect and ±100 for the full control effect); conditions: ME-180 AP-1-bla reporter, EGF-induced, beta-lactamase ratio, 5 h; at 7.69 µM (top of the series) unless noted
In short: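 ME-180 cells with beta-lactamase reporter under AP-1 response element, stimulated with EC50 EGF; compounds tested in titration series, 5 h at 37 °C. CCF4 substrate added 2.5 h at room temperature; 460/530 nm emission ratio gave %activity and AC50.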

[3] = biological target: Cytochrome P450 1A2 (Homo sapiens) (UniProt P05177); assay: p450-cyp1a2 (AID 410; calls by dose curve; also: potency is read from the fitted curve at half-maximal effect;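 as to activity change, negative = inhibition: -100% = full effect of reference inhibitor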); conditions: recombinant CYP1A2, luciferin-ME demethylation, luminescence; series mostly up to 57 µM
In short: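 Human CYP1A2 (20nM) demethylated Luciferin-ME at its Km (100uM) in 100mM KPO4. After 10 min compound preincubation, NADPH regeneration ran the reaction 60 min at room temperature. Luciferin was read by luminescence, normalized to 57 uM furafylline.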

[4] = NFAT Signaling Pathway (AID 444; active = well fitted curve in either direction with a large enough effect, not every such curve was filed as active;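 also: carbachol stimulus at about its EC50 of 1 µM final; % is scaled to controls: 0 for no effect and ±100 for the full control effect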); conditions: Jurkat NFAT-bla M1, carbachol, beta-lactamase ratio, 5 h; at 7.69 µM (top of the series) unless noted
In short: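 Read-out: CCF4 FRET ratio (460 nm/530 nm) after 1 h RT dye loading, used for %activity and AC50 from titration series. Cells: Jurkat NFAT-β-lactamase/M1 line, treated with compound plus 1 uM carbachol for 5 h, 37 °C.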

[5] = Stat Signaling Pathway (AID 446; active = well fitted curve in either direction with a large enough effect, not every such curve was filed as active;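 also: ME-180 cervical cancer cells given 40 pM IL-6 alongside compound; SIE-controlled beta-lactamase reporter measured as 460/530 nm FRET emission ratio; % is scaled to controls: 0 for no effect and ±100 for the full control effect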); conditions: ME-180 (cervical carcinoma) SIE beta-lactamase reporter, IL-6 stimulated, 5 h; at 7.69 µM (top of the series) unless noted
In short: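 IL-6/STAT signaling read in ME-180 cells via an SIE beta-lactamase reporter. Stimulus was 40 pM IL-6 (its AC50) for 5 hrs, so both activation and inhibition register.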

[6] = biological target: Glucocorticoid receptor (Homo sapiens) (UniProt P04150); assay: GR-GFP Redistribution (AID 450;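 active = compounds whose dose series gives a full or clear partial fitted curve of increased nuclear translocation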; also: potency is read from the fitted curve at half-maximal effect); conditions: U2OS GR-GFP nuclear translocation, laser cytometry, 2 h
[7] = biological target: Glucocorticoid receptor (Homo sapiens) (UniProt P04150); assay: GR-EFC Redistribution (AID 451; calls by dose curve; also: potency is read from the fitted curve at half-maximal effect); conditions: CHO-K1 GR-EFC translocation, beta-gal luminescence, 2 h
In short: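 Translocation of GR-ED fusion to nuclear EA restores b-gal, read by luminescence after 1 h room-temperature detection. Engineered CHO-K1 biosensor cells, 1,000/well, exposed 2 h at 37 C to titrations up to 46 uM final.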

[8] = biological target: Mitogen-activated protein kinase 10 (Mus musculus) (UniProt Q61831); assay: JNK3 AlphaScreen Assay (AID 530; active = well fitted curve in either direction with a large enough effect, not every such curve was filed as active;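 also: kinase came from lysate of stimulated human HepG2 cells; signal reports phosphorylation of biotinylated GST-cJun 1-79 at Ser73 with 10 µM ATP; % is scaled to controls: 0 for no effect and ±100 for the full control effect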); conditions: JNK3 lysate, c-Jun phosphorylation; series mostly up to 57.1 µM
In short: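 Room-temperature AlphaScreen kinase assay; pre-activated HepG2 lysate as JNK3 source, biotin-GST-cJun(1-79) substrate, 10 uM ATP, compound 15 min preincubation.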

[9] = biological target: 3',5'-cyclic-AMP phosphodiesterase 4B (Homo sapiens) (UniProt Q07343); assay: qHTS Assay for Inhibitors of PDE-IV (AID 607; active = well fitted activation curve with a large enough effect in the main read-out, with a control signal flat, not every such curve was filed as active; also: % of control where 0% means no effect); conditions: HEK293 ACTOne CNG channel cells, membrane potential fluorescence; series mostly up to 22.9 µM
In short: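 Live HEK293 cells with a modified cyclic nucleotide-gated (CNG) channel report intracellular cAMP via membrane-potential dye fluorescence (ex 535/em 590 nm). Endogenous PDE-IV was targeted. Compounds were tested at up to 22.9 uM final; RO 20-1724 100 uM served as control.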

[10] = biological target: Cytochrome P450 3A4 (Homo sapiens) (UniProt P08684); assay: qHTS Assay for Inhibitors and Substrates of Cytochrome P450 3A4 (AID 884); conditions: recombinant CYP3A4, Luciferin-PPXE luminescence; series mostly up to 57.1 µM; also: potency is read from the fitted curve at half-maximal effect; nearly all actives have a fitted effect of over 50% in size
In short: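 20 nM human CYP3A4 with 25 uM Luciferin-PPXE (at KM) in 200 mM KPO4, preincubated 10 min with compound; NADPH regeneration started a 60 min RT reaction. Luciferin detected by luminescence, normalized to 57 uM ketoconazole as full inhibition.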

[11] = biological target: Cytochrome P450 3A4 (Homo sapiens) (UniProt P08684); assay: qHTS Assay for Activators of Cytochrome P450 3A4 (AID 885); conditions: recombinant CYP3A4, Luciferin-PPXE luminescence, 60 min; series mostly up to 57.1 µM; also: nearly all actives have a fitted effect of over 65% in size
In short: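 Quantitative HTS format: compounds preincubated with 20nM human CYP3A4 and Luciferin-PPXE substrate at KM, reaction started by NADPH regeneration, stopped after 60 min, luciferase luminescence read 20 min later.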

[12] = qHTS Assay for Lipid Storage Modulators (AID 1519; calls by dose curve); conditions: Drosophila S3 cells, BODIPY lipid droplet/cell ratio, laser cytometry, cells loaded with oleic acid; for activity change, negative = inhibition: at 57.5 µM (top of the series)
In short: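 Cells seeded at 5,000 per well were treated with compounds over a concentration series and loaded with oleic acid (400 uM, as added). Lipid droplet fluorescence (488 nm excitation, 500-530 nm channel) was read by laser-scanning cytometry and normalized to 20 uM Triacsin C.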

[13] = Primary qHTS for small molecule stabilizers of the endoplasmic reticulum resident proteome: Secreted ER Calcium Modulated Protein (SERCaMP) assay (AID 1508630); conditions: SH-SY5Y GLuc-SERCaMP (Gaussia luciferase released on ER calcium loss) secretion, thapsigargin, luminescence; series mostly up to 38.4 µM; also: % is scaled to controls: 0 for no effect and ±100 for the full control effect
In short: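 GLuc-SERCaMP-expressing SH-SY5Y cells, pretreated 16 h with compound, are challenged with thapsigargin to empty ER calcium stores; after 4 h, coelenterazine is added directly to the medium and luminescence is imaged.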

[14] = biological target: Cytochrome P450 2D6 (Homo sapiens) (UniProt P10635); assay: qHTS Assay for Inhibitors and Substrates of Cytochrome P450 2D6 (AID 891); conditions: recombinant CYP2D6, luciferin-ME EGE luminescence; series mostly up to 57.1 µM; also: potency is read from the fitted curve at half-maximal effect; nearly all actives have a fitted effect of over 60% in size
In short: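 Human CYP2D6 (5 nM) with 30 uM Luciferin-ME EGE (at Km) in 100 mM KPO4, compound preincubated 10 min, then NADPH regeneration system for 60 min at room temperature. Luciferin read by luminescence; normalized to 1.43 uM quinidine.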

[15] = biological target: Cytochrome P450 2C19 (Homo sapiens) (UniProt P33261); assay: qHTS Assay for Inhibitors and Substrates of Cytochrome P450 2C19 (AID 899); conditions: recombinant CYP2C19, luciferin-H EGE luminescence; series mostly up to 57.1 µM; also: potency is read from the fitted curve at half-maximal effect; nearly all actives have a fitted effect of over 60% in size
In short: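 Reactions contain 5nM enzyme, 10uM Luciferin-H EGE (KM) and 50mM KPO4; compound preincubates 10 min at 37C, NADPH regeneration starts turnover for 60 min. Luminescence after detection reagent gives activity.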

[16] = Confirmation and Secondary Assay for Modulators of Hemoglobin Beta Chain Splicing at IVS2 654 locus (AID 910); conditions: HeLa EGFP-654 splicing reporter, GFP fluorescence, 48 h; series mostly up to 38.3 µM;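 also: HeLa cells stably carrying EGFP split by mutant beta-globin IVS2-654 intron; per-well total GFP intensity by laser scanning cytometry after 2-day treatment; % of control where 0% means no effect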
In short: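 Readout: per-well total peak green fluorescence (488 nm ex, 500–520 nm em) from objects 5–250 µm, reflecting correct splicing of an EGFP-654 reporter. Compounds were applied for 2 days at 37 °C to overnight-plated HeLa EGFP-654 cells; controls were DMSO and 500 nM IVS2-654 PNA.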

[17] = Confirmation and Secondary Assay for Modulators of Hemoglobin Beta Chain Splicing at IVS2 705 locus (AID 930); conditions: HeLa EGFP-705 splicing reporter, GFP fluorescence, 48 h; series mostly up to 38.3 µM;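 also: HeLa cells stably expressing the EGFP-705 splicing reporter; GFP fluorescence per well restored by corrected splicing of the IVS2-705 intron in EGFP; % of control where 0% means no effect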
In short: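 Assay measures total GFP intensity per well in HeLa EGFP-705 cells after 2 days with compound; mis-splicing normally truncates EGFP, so fluorescence indicates corrected splicing.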

[18] = biological target: Cytochrome P450 2C9 (Homo sapiens) (UniProt P11712); assay: qHTS Assay for Inhibitors and Substrates of Cytochrome P450 2C9 (AID 883); conditions: recombinant CYP2C9, luciferin-H luminescence, 60 min; series mostly up to 57.1 µM; also: potency is read from the fitted curve at half-maximal effect; nearly all actives have a fitted effect of over 60% in size
In short: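 Turnover of Luciferin-H (100uM, KM) by 10nM human CYP2C9 was measured over 60 min at 37C with NADPH regeneration; inhibitors and some substrates reduce luminescence. Data normalized to sulphaphenazole 57uM.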

[19] = measured here: cell count channel max response
[20] = measured here: lipid channel max response

Chain of Cytochrome P450 2C19 (Homo sapiens) (P33261 whole entry, looked up): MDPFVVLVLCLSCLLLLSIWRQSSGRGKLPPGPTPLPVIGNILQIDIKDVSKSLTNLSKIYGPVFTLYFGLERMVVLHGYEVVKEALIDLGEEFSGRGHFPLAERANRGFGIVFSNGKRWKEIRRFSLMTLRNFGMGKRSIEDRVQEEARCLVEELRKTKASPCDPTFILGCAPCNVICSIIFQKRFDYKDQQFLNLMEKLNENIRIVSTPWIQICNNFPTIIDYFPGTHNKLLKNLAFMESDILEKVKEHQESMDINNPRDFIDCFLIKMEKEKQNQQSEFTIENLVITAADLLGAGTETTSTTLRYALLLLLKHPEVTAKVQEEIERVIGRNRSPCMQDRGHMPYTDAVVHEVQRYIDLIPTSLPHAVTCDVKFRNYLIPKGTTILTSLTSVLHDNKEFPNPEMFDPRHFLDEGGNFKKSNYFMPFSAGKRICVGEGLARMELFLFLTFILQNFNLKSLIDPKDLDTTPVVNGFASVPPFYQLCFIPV
Chain of Cytochrome P450 1A2 (Homo sapiens) (P05177 whole entry, looked up): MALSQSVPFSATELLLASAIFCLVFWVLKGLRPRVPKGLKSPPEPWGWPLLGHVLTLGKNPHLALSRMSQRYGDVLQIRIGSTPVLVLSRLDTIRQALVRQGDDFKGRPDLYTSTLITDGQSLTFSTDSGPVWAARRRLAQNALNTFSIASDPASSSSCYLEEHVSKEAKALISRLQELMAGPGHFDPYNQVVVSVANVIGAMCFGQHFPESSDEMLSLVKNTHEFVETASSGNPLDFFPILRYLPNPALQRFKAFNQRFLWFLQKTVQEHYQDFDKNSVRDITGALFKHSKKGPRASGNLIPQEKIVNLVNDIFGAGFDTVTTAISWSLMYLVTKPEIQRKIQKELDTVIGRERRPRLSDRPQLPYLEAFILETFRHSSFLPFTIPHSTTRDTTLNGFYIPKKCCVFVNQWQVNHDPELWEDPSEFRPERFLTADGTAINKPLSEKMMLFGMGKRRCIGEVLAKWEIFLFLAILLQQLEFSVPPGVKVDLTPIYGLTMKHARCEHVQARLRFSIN
Chain of Lysosomal acid glucosylceramidase (Homo sapiens) (P04062 whole entry, looked up): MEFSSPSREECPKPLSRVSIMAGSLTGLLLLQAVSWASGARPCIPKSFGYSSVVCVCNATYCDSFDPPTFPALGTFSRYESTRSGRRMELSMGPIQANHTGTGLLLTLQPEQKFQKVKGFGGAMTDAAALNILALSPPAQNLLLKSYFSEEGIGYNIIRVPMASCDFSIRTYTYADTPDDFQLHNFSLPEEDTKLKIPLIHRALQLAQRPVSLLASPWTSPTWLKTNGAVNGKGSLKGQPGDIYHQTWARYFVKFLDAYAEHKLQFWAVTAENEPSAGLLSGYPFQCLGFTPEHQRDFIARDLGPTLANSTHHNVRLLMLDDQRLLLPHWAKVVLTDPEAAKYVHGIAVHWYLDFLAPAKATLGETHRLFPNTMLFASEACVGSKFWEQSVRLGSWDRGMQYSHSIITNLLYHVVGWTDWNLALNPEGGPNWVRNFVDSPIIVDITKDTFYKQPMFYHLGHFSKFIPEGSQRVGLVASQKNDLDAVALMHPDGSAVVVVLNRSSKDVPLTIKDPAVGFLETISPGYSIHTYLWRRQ
Chain of Cytochrome P450 3A4 (Homo sapiens) (P08684 whole entry, looked up): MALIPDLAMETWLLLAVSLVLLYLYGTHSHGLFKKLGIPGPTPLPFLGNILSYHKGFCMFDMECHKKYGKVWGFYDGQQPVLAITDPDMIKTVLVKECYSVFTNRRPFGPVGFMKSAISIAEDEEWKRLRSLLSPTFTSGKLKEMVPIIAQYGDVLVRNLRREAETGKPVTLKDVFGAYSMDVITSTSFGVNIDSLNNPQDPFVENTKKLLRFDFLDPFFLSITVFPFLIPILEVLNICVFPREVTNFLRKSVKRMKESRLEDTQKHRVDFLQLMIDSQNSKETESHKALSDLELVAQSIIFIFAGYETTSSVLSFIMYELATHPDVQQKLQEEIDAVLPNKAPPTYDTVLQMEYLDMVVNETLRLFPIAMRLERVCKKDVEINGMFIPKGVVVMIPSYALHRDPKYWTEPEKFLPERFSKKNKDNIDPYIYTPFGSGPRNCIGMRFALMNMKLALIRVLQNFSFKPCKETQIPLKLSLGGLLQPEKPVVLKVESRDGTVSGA
Chain of 3',5'-cyclic-AMP phosphodiesterase 4B (Homo sapiens) (Q07343 whole entry, looked up): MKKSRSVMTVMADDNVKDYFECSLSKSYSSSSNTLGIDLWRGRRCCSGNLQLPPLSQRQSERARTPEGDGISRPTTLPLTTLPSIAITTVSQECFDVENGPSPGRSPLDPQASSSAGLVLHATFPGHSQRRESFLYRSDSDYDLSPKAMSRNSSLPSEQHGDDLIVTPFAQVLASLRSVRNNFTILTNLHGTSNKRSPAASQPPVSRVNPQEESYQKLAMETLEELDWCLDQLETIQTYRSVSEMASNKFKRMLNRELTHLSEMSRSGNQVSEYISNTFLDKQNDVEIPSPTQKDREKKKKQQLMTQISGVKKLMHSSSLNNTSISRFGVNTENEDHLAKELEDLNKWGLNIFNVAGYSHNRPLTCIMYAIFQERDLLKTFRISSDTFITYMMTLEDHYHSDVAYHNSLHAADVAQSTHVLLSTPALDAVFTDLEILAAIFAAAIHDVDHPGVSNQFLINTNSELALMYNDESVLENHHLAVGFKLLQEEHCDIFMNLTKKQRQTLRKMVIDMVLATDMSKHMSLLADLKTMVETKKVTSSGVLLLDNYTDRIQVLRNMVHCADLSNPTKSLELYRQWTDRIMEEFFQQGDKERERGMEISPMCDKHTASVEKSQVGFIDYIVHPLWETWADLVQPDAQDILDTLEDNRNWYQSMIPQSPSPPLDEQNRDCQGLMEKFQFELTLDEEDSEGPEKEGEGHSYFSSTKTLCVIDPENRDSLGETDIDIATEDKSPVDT
Chain of Glucocorticoid receptor (Homo sapiens) (P04150 whole entry, looked up, the tested form may be a part): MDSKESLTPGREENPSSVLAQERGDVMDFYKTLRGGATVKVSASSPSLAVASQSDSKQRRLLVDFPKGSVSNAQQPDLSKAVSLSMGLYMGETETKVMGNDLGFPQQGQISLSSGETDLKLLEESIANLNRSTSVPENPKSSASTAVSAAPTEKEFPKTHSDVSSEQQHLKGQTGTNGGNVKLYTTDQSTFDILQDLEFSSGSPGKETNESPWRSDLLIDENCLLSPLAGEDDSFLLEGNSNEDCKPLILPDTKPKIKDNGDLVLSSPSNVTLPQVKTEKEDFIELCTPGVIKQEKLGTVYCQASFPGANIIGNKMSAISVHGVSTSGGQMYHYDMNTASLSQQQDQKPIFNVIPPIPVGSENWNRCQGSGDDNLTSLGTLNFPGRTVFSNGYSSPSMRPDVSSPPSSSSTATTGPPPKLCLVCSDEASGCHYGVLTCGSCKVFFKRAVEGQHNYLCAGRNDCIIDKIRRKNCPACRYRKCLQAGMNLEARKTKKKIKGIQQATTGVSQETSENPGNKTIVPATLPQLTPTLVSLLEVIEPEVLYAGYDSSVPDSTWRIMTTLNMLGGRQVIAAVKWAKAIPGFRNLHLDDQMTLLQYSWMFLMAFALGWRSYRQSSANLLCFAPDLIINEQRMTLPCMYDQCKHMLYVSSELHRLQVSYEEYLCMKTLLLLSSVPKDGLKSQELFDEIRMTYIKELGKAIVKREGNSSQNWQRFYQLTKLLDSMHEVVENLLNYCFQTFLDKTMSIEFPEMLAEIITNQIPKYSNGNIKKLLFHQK
Chain of Cytochrome P450 2C9 (Homo sapiens) (P11712 whole entry, looked up): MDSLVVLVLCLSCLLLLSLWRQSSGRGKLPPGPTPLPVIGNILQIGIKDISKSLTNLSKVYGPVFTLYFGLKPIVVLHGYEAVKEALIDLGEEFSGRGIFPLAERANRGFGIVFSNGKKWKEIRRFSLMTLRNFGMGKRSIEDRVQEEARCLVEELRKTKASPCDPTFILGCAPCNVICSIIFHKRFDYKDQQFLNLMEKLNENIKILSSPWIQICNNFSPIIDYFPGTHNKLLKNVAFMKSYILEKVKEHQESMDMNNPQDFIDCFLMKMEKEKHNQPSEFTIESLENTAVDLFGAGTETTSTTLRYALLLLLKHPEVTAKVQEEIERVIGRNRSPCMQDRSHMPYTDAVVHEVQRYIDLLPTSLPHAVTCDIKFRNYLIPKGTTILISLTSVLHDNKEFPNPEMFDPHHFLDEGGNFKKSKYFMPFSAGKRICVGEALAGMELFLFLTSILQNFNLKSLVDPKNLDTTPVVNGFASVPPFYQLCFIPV
Chain of Cytochrome P450 2D6 (Homo sapiens) (P10635 whole entry, looked up): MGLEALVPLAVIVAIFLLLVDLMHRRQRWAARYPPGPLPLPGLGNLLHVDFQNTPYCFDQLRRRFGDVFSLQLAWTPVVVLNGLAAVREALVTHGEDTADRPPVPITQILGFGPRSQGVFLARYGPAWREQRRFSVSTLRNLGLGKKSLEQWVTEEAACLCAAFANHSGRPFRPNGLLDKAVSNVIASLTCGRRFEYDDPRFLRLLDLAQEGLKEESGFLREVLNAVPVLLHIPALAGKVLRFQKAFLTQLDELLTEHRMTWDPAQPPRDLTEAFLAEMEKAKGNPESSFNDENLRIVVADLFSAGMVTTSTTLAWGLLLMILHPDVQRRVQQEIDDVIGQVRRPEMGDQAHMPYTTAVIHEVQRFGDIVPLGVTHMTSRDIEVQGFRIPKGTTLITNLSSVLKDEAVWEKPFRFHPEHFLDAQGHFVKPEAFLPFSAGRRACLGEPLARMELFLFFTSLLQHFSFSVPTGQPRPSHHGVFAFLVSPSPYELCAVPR

With `COc1ccc(-n2c(=O)c(-c3cn(C)c4ccccc34)nc3cnc(OC)nc32)cc1` the Potency [1] was > 11.4 µM (inactive), the activity change, negative = inhibition [2] was -6.77% (inactive) and the Potency [3] was “inactive”. The activity change, negative = inhibition [4] was -7.96% (inactive), the activity, negative = inhibition [5] was 5.87% (inactive) and the Potency [6] was > 9.22 µM (inactive). For the same compound, the Potency [7] was > 46 µM (inactive), the outcome [8] was “inactive” and the Potency [9] was “inactive”. The Potency [10] was 1.58 µM (active), the Potency [11] was “inactive” and the activity change, negative = inhibition [12] was -13.3% (inactive). For the same compound, the max response [12, 19] was 4.94%, the max response [12, 20] was -9.54% and the Potency [13] was “inactive”.

For `COc1ccc(-n2c(=O)cnc3cnc(Oc4ccccc4)nc32)cc1`, the Potency [1] was > 11.4 µM (inactive), the activity change, negative = inhibition [2] was -8.13% (inactive) and the Potency [3] was 15.8 µM (active). For the same compound, the activity change, negative = inhibition [4] was 2.58% (inactive), the activity, negative = inhibition [5] was -13.1% (inactive) and the Potency [6] was > 9.22 µM (inactive). For the same compound, the Potency [7] was > 46 µM (inactive), the outcome [8] was “inactive” and the Potency [9] was “inactive”. The Potency [11] was “inactive”, the activity change, negative = inhibition [12] was 1.98% (inactive) and the max response [12, 19] was 3.82%. For the same compound, the max response [12, 20] was 6.57% and the Potency [13] was “inactive”.

In the case of `Clc1ccccc1-c1nccc(-n2ccnc2)n1`, the Potency [1] is reported as > 11.4 µM (inactive), the activity change, negative = inhibition [2] is reported as -12.3% (inactive) and the Potency [3] is reported as 0.158 µM (active). The activity change, negative = inhibition [4] was -0.584% (inactive), the activity, negative = inhibition [5] was 0.405% (inactive) and the Potency [6] was > 46 µM (inactive). For the same compound, the Potency [7] was > 46 µM (inactive), the outcome [8] was “inactive” and the Potency [9] was “inactive”. For the same compound, the Potency [10] was 1.26 µM (active), the Potency [11] was “inactive” and the Potency [14] was 7.94 µM (active). The Potency [15] was 2.51 µM (active), the outcome [16] was “inactive” and the outcome [17] was “inactive”. For the same compound, the activity change, negative = inhibition [12] was 8.95% (inactive), the max response [12, 19] was 4.29% and the max response [12, 20] was 13%. The Potency [13] was “inactive”.

With `COc1ccccc1CCn1c(=O)c(-c2cc(F)cc(F)c2)nc2cncnc21` the Potency [1] was > 11.4 µM (inactive), the activity change, negative = inhibition [2] was -3.28% (inactive) and the Potency [3] was 1.58 µM (active). The activity change, negative = inhibition [4] was -7.47% (inactive), the activity, negative = inhibition [5] was 13% (inactive) and the Potency [6] was > 9.22 µM (inactive). The Potency [7] was > 46 µM (inactive), the outcome [8] was “inactive” and the Potency [18] was 1.58 µM (active). The Potency [10] was 0.398 µM (active), the Potency [11] was “inactive” and the Potency [15] was 1.58 µM (active). For the same compound, the activity change, negative = inhibition [12] was 6.22% (inactive), the max response [12, 19] was -2.09% and the max response [12, 20] was 2.22%. For the same compound, the Potency [13] was “inactive”.

With `CN(C)c1ccc(-c2cncnc2NCc2cccs2)cc1` the Potency [1] was > 11.4 µM (inactive), the activity change, negative = inhibition [2] was -15.1% (inactive) and the Potency [3] was 0.398 µM (active). For the same compound, the activity change, negative = inhibition [4] was 2.25% (inactive), the activity, negative = inhibition [5] was -0.237% (inactive) and the Potency [6] was > 46 µM (inactive). The Potency [7] was > 46 µM (inactive), the Potency [10] was 0.794 µM (active) and the Potency [11] was “inactive”. For the same compound, the Potency [15] was 0.631 µM (active), the outcome [16] was “inactive” and the outcome [17] was “inactive”. The activity change, negative = inhibition [12] was 7.98% (inactive), the max response [12, 19] was 4.82% and the max response [12, 20] was 15.4%. For the same compound, the Potency [13] was “inactive”.

With `COc1ncc2ncc(=O)n(Cc3cccs3)c2n1` the Potency [1] was > 11.4 µM (inactive), the activity change, negative = inhibition [2] was 1.19% (inactive) and the Potency [3] was 10 µM (active). The activity change, negative = inhibition [4] was -2.85% (inactive), the activity, negative = inhibition [5] was -3.48% (inactive) and the Potency [6] was > 9.22 µM (inactive). The Potency [7] was > 46 µM (inactive), the outcome [8] was “inactive” and the Potency [11] was “inactive”. For the same compound, the activity change, negative = inhibition [12] was 4.1% (inactive), the max response [12, 19] was 9.65% and the max response [12, 20] was 19.6%. For the same compound, the Potency [13] was “inactive”.
